# Inconclusive results are not listed. A call without a number means that no potency is given here. Activity calls are given as the source filed them. Calls come from the whole dose curve; as a rule, active = well fitted inhibition curve with a large enough effect; inconclusive = small, poorly fitted or top-dose-only effect; inactive = no such curve, though single readings can be large or run the other way.
# Target: Retinaldehyde dehydrogenase 3 (Homo sapiens) (UniProt P47895)
# Assay: qHTS for Inhibitors of the Aldehyde Dehydrogenase Family (ALDH1A3) Confirmatory screens (AID 2061311); note: nearly all actives have a fitted effect of over 60% in size
# Conditions: ALDH inhibition qHTS; series mostly up to 46 µM
# Potency is the fitted concentration of half-maximal effect.
row,SMILES,Potency
1,COc1ccc(C2Nc3ccccc3C(=O)N2Cc2ccccc2C(F)(F)F)cc1COc1ccc(NC(C)=O)cc1 (configuration not stated),15.9 µM (active)
2,COc1ccc(C2Nc3ccccc3C(=O)N2Cc2cccc(C(F)(F)F)c2)cc1COc1ccc(NC(C)=O)cc1 (configuration not stated),10 µM (active)
3,COc1ccc(C2=Nn3c(nnc3-c3ccccc3C)SC2)cc1,inactive
4,CNc1oc(-c2cccc(-c3ccccc3)c2)nc1C#N,25.1 µM (active)
5,O=C(O)c1cccc(-c2noc(-c3cccc(Cl)c3)n2)c1,0.201 µM (active)
6,O=[N+]([O-])c1ccc(CNc2ccc([S+](=O)([O-])Nc3nccs3)cc2)c(O)c1,inactive
7,Nc1nnc(-c2cccc3ccccc23)o1,inactive
8,O=C1c2ccccc2C(=O)N1c1ncccc1O,inactive
9,O=C(Nc1ccc2c(c1)CCC2)Nc1nnc(-c2ccncc2)s1,inactive
10,COc1cccc(C2c3c(ncn(-c4ccccc4C#N)c3=N)Oc3ccc4ccccc4c32)c1 (configuration not stated),25.2 µM (active)
11,Cc1ccc(Cl)cc1NS(=O)(=O)c1cc2c(cc1F)NC(=O)CC2,12.6 µM (active)
12,O=C(O)c1cccc(-n2cccc2)c1,inactive
13,CC(C)(C)CNc1nc(C#N)nc(Nc2ccccc2)n1,inactive
14,COc1cccc(CNc2ccc([S+](=O)([O-])Nc3cc4ccccc4s3)cc2)c1O,11.3 µM (active)
15,N#Cc1c(-c2ccc(F)cc2)no[n+]1[O-],inactive
16,Cc1cccc(C[C@H](C(=O)O)N2C(=O)c3ccc(C(=O)O)cc3C2=O)c1,inactive
17,Cc1ccc(C)c(SC2=NS(=O)(=O)c3ccccc32)c1,inactive
